aGal spleen mod = inhibitors or activators of human alpha-galactosidase in spleen homogenate; 0.008% of 240,000 active; AID 2107; P06280; Potency, µM (doses to about 80 µM), inactives show top-dose activity change, negative = inhibition, hits mostly inhibitors; human spleen homogenate, 4MU-alpha-Gal fluorescence, 40 min;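 note: potency is the fitted concentration of half-maximal effect; 0% = enzyme with vehicle and -100% = no enzyme basal signal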
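Human spleen homogenate (1 ug) as enzyme source, 4-methylumbelliferyl-alpha-D-galactopyranoside 1 mM final, citrate/phosphate pH 5.0 with 0.01% Tween-20. Compounds 40 min at 37C, NaOH/glycine stop; fluorescence Ex 365/Em 440, Hill-fit AC50.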
GLA inh pH 4.5 = blocks human alpha-galactosidase A at pH 4.5. P06280. purified enzyme, 4-MU-alpha-Gal fluorescence, pH 4.5. activity change, negative = inhibition, % at 105 µM. 230,000 tested, under 10 active. AID 1467;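 note: 0% = full activity with enzyme and -100% = basal without enzyme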
PNC assembly inh = perinucleolar compartment assembly inhibition. PC3M PTB-GFP, PNC prevalence imaging, 16 h; stronger effect = lower value. activity change (PNC), negative = inhibition, % at 10 µM. 3.1% of 140,000 active;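 active = readout at or below -70, meaning at least 70% loss of cells showing the perinucleolar compartment, a nuclear body marking cancer cells; inconclusive = readout between -30 and a set limit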;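 note: plate controls were DMSO wells for no effect and camptothecin positive control wells for full effect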
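Read-out is percentage of cells bearing a perinucleolar compartment, from automated 20x imaging of fixed, Hoechst-stained PC3M PTB-GFP cells. Cells were seeded 4 h, then exposed 16 h to compound (23 nl of library stock) in duplicate plates.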
ALDH1A1 block = blocks purified human ALDH1A1 activity | P00352 | Purified ALDH1A1, NADH fluorescence, propionaldehyde substrate | AID 1030 | Potency, µM (series often up to 75.3 µM), inactives show top-dose activity, negative = inhibition, usual class: inhibitors | 7.3% of 220,000 active; active = well fitted inhibition curve with a large enough effect, not every such curve was filed as active; inconclusive = small, poorly fitted or top-dose-only effect, or another doubt; inactive = no such curve, though single readings can be large or run the other way;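 note: potency is the fitted concentration of half-maximal effect; plate controls were no enzyme wells and a reference inhibitor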
HPGD inh = blocks human HPGD enzyme activity | 4.3% of 150,000 active | Potency, µM, for the others: top-dose activity change, negative = inhibition, actives largely listed as inhibitors | purified HPGD, NADH fluorescence kinetic, PGE2 substrate; active = well fitted inhibition curve with a large enough effect, not every such curve was filed as active; inconclusive = small, poorly fitted or top-dose-only effect, or another doubt; inactive = no such curve, though single readings can be large or run the other way; note: potency is the fitted concentration of half-maximal effect
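20 nM HPGD preincubated 15 min at room temperature with compound in 50 mM Tris-HCl pH 8, 0.01% Tween 20. Started with 1 mM NAD+ and 30 uM prostaglandin E2; NADH fluorescence (360/450 nm) read 5 times over 30-s intervals, last minus first.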
ALOX12 inhib = 12-hLO (ALOX12) enzyme inhibition. P18054. purified 12-hLO, xylenol orange hydroperoxide absorbance. Potency, µM (titrated, usually from 57.1 µM), inactives show at the highest dose activity change, negative = inhibition, most hits filed as inhibitors. 0.12% of 150,000 active. AID 1452; note: potency is the fitted concentration of half-maximal effect; nearly all actives have a fitted effect of over 55% in size
Target sequence (P18054 whole entry, looked up): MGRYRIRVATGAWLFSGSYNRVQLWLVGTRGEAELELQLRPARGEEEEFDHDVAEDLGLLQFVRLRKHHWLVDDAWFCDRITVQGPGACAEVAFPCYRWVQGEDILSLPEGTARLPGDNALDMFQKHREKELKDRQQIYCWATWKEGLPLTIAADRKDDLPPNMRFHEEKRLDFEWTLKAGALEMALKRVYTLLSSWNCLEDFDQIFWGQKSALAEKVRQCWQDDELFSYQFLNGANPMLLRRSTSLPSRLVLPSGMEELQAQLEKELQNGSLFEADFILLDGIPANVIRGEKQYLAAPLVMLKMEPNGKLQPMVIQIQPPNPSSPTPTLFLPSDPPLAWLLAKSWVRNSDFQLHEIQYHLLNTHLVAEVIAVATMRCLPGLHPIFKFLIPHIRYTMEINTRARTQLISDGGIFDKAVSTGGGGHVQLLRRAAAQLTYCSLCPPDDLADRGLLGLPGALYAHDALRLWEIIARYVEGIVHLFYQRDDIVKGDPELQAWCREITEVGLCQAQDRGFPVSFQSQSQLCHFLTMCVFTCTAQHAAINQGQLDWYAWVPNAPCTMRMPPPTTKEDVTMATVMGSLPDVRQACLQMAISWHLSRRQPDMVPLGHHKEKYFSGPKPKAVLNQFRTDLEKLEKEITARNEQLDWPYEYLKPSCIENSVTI
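Purified human 12hLO (150 nM final) was preincubated with compounds for 15 min at room temperature in 25 mM Hepes pH 7.0, 0.01% Triton X-100, then reacted with 40 uM arachidonic acid for 30 min. Hydroperoxide was detected with ferrous iron/xylenol orange.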
* = called active by the depositor; ? = inconclusive; nt = no result shown; [ ] = dose if it differs, or a comment. This is a sample that favours compounds with a hit; in the whole collection about 10% have one here. Unless noted, calls come from the whole dose curve; as a rule, active = well fitted curve in the direction sought with a large enough effect; inconclusive = small, poorly fitted or top-dose-only effect, or another doubt; inactive = no such curve, though single readings can be large; an effect the other way counts as inactive or inconclusive. Unless noted, % is set by controls: 0 for no effect and ±100 for the full control effect.

SMILES	aGal spleen mod	GLA inh pH 4.5	PNC assembly inh	ALDH1A1 block	HPGD inh	ALOX12 inhib
CCOC(=O)CC(=O)CSc1nc2c(sc(=S)n2-c2ccccc2)c(=O)[nH]1	5%	-4	-5	?	nt	-13%
O=C(O)c1ccc(CSc2nnc(SCc3ccccc3)s2)cc1	7%	3	7	-14%	20µM*	-1%
O=C(CSc1nnc2c(n1)[nH]c1ccccc12)Nc1ccc(N2CCOCC2)cc1	0%	3	nt	22µM*	nt	nt
COc1ccc2[nH]c(=O)c(CN(C(=O)c3ccccn3)c3ccccc3)cc2c1	12%	5	-92*	?	?	-1%
Cc1nnc(SCc2nnc(-c3ccccc3Br)o2)n1-c1ccccc1	5%	5	-28	4%	-29%	2%
C=CCn1c(N)cc(=O)nc1SCC(=O)Nc1ccc2ccccc2c1	-7%	6	22	0%	-7%	1%
Cc1cc(C(=O)COc2ccccc2Cl)c(C)n1-c1ccc2c(c1)OCO2	1%	-4	-106*	-6%	?	-5%
COC(=O)c1cc2ccc(OC)c(OC)c2c(=O)s1	5%	4	-11	2%	-15%	10%
Cc1c(C(=O)Nc2ccccc2)cn2c(nc3ccccc32)c1C#N	-10%	10	-80*	?	-16%	15%
Cc1ccc(NC(=O)c2c(C)nn(-c3ccccc3)c2Cl)c(C)c1	0%	-1	37	-12%	14µM*	-5%
CC1=C(C(=O)Nc2ccccn2)C(c2ccc(Br)cc2)NC(=S)N1 (stereo not drawn)	1%	2	?	0.71µM*	-6%	0%
Cc1cccc(CNc2ncnc3ccc(-c4ccc(C(=O)N(C)C)cc4)cc23)c1	9%	-6	nt	?	?	?
CCc1ccc(N(C)S(=O)(=O)c2ccc3[nH]cc(C(=O)NCCN4CCOCC4)c(=O)c3c2)cc1	-6%	-15	16	22µM*	?	-1%
CN(c1ccccc1)c1ccc(/C=C(\CCC(=O)O)c2nc3ccccc3s2)cc1[N+](=O)[O-]	3%	-9	36	13µM*	25µM*	-1%
CCOC(=O)CCN1C(=O)[C@@H]2[C@H]3C(=CC[C@H]2C1=O)C(=O)[C@H]1O[C@H]1[C@H]3O	3%[17.5 µM]	nt	nt	?	nt	nt
CCC[C@H](Sc1nc(N)nc2nc[nH]c12)C(=O)O	nt	nt	nt	12%[13.5 µM]	-13%	-1%[11.4 µM]
Cc1c(C(=O)N2CCOCC2)[nH]c2c1C(=O)CC(c1ccccc1Cl)C2 (stereo not drawn)	-14%	-1	-84*	?	-17%	-4%
O=c1[nH]c2ccccc2c(O)c1O	-4%	nt	nt	0.56µM*	nt	nt
COC(=O)[C@@]1(Cc2ccccc2)[C@H]2c3cc(C(=O)N(C)C)n(Cc4ccc(O)c(OC)c4)c3C[C@H]2CN1C(=O)c1ccccc1	-1%	-1	nt	7%	-5%	-9%
c1ccc(-c2nnc(SCC3CCCO3)nc2-c2ccccc2)cc1 (stereo not drawn)	9%	-3	nt	13µM*	nt	nt
Brc1ccc2c(c1)c1cc(Br)ccc1n2CC1CO1 (stereo not drawn)	5%	-23	nt	-6%	-5%	nt
Cc1ccc(/C=C2\NC(=S)NC2=O)cc1[N+](=O)[O-]	-4%	-3	nt	-10%	nt	nt
O=C(Cc1cccs1)N1CCN(c2ccc([N+](=O)[O-])cc2)CC1	-2%	-6	nt	25µM*	nt	nt
CC(C)C[C@H](NC(=O)CNC(=O)[C@H](CCC(N)=O)NC(=O)[C@H](CC(C)C)NC(=O)[C@H](CC(C)C)NC(=O)[C@H](CCCNC(=N)N)NC(=O)[C@H](CCC(N)=O)NC(=O)[C@H](CC(C)C)NC(=O)[C@H](CCCNC(=N)N)NC(=O)[C@H](C)NC(=O)CNC(=O)[C@H](CCC(=O)O)NC(=O)[C@H](CCCNC(=N)N)NC(=O)[C@H](CC(C)C)NC(=O)[C@H](CCCNC(=N)N)NC(=O)[C@H](CO)NC(=O)[C@H](CC(C)C)NC(=O)[C@H](CCC(=O)O)NC(=O)[C@H](CO)NC(=O)[C@@H](NC(=O)[C@H](Cc1ccccc1)NC(=O)[C@@H](NC(=O)CNC(=O)[C@H](CC(=O)O)NC(=O)[C@H](CO)NC(=O)[C@@H](N)Cc1cnc[nH]1)[C@@H](C)O)[C@@H](C)O)C(=O)N[C@H](C(N)=O)C(C)C	-16%	nt	nt	nt	nt	nt
O=C(O)c1c2c(c(O)c3c1CN(C1CCCCC1)CO3)OCN(C1CCCCC1)C2	nt	nt	nt	1%[13.5 µM]	-13%	-5%[11.4 µM]
SMILES	aGal spleen mod	GLA inh pH 4.5	PNC assembly inh	ALDH1A1 block	HPGD inh	ALOX12 inhib
Cc1ccc(C(c2nnnn2C2CCCCC2)N(C)C2CCCCC2)cc1 (stereo not drawn)	-16%	-6	-7	-3%	-2%	7%
COc1cc(CC(NC(C)=O)C(=O)NC2CCN(c3c(Cc4ccccc4)c(C)nc4ncnn34)CC2)cc(OC)c1 (stereo not drawn)	-2%	2	59	18%	-16%	-3%
COc1ccccc1Oc1nc2c(c(=O)n(Cc3ccccc3F)c(=O)n2C)n1C	5%	-11	-30	8.9µM*	14µM*	-19%
CCOC(=O)C1C(=O)OC2(CCCCC2)C1C(=O)OCC (stereo not drawn)	4%	2	?	?	-12%	-12%
O=C(Nc1ccccc1)c1cc(S(=O)(=O)N2CCSCC2)ccc1Cl	5%	-3	?	-12%	-2%	1%
CCOc1cc(/C=C2\SC(=N)N(c3nonc3N)C2=O)ccc1OCC(N)=O	-7%	-1	17	-18%	13µM*	5%
Cn1c(SCC(=O)N2CCc3ccccc3C2)nnc1-c1ccncc1	4%	8	?	-14%	-11%	-1%
CCOc1ccc(N2C(=O)CS/C2=C(\C(Cl)=C(Cl)Cl)[N+](=O)[O-])cc1	7%	0	50	22µM*	-5%	-8%
c1ccc(-c2cn3nc4c(nc3n2)CCCC4)cc1	11%	3	-6	?	-55%	-10%
CN(C)c1ccc(N=Nc2ccccc2C(=O)OCC(=O)NCC2CCCCC2)cc1	-3%	0	-6	-12%	-18%	-2%
O=C1c2cccc3c(Nc4ccccc4Cl)c([N+](=O)[O-])cc(c23)C(=O)N1CCO	0%	-8	-10	-6%	1.4µM*	-17%
COc1cccc(CNC(=O)C(=O)NCCc2ccc(OC)c(OC)c2)c1	-7%	1	-1	?	-12%	1%
CC(C)(C)c1ccc(-c2csc(NNC3=NCCCCC3)n2)cc1	-4%	2	31	-15%	-13%	0%
CCOC(=O)N1CCC(NC(=O)CCC(=O)N2CCOc3ccc(Cl)cc32)CC1	2%	2[21.1 µM]	nt	?	nt	nt
COc1ccc(-c2oc(NC(=O)CCl)c(C#N)c2-c2ccc(OC)cc2)cc1	-1%	2	25	2.5µM*	-16%	-3%
CCN(CC)C(=O)CSc1ccc(C(F)(F)F)cc1[N+](=O)[O-]	0%	2	-3	5%	-6%	-1%
CC(C)CCN(C(=S)NC(=O)C1CCCCC1)c1c(N)n(Cc2ccccc2)c(=O)[nH]c1=O	0%	3	nt	25µM*	nt	nt
Oc1ccc([C@@H]2CNCc3sccc32)cc1O	nt	nt	nt	nt	nt	6%
COc1cccc(/C=C/C(=O)c2ccc(C)c([N+](=O)[O-])c2)c1	0%	3	33	7.1µM*	-22%	4%
CC(C)CCNC(=O)NC(=O)COC(=O)CNC(=O)C1CCCCC1	-2%	-1	nt	6%	nt	nt
Cc1ccc(NC(=S)NCc2cccs2)cc1	3%	-6	12	-7%	28µM*	-5%
CCOc1ccc(N2C(=O)CC(SCc3nc4ccccc4[nH]3)C2=O)cc1 (stereo not drawn)	11%	-1	nt	4.5µM*	nt	nt
Cc1ccc(-n2[nH]c(C)c(/C=N/c3ccccn3)c2=O)cc1	-2%	-1	-27	-8%	-14%	5%
C=CCNC(=O)CSc1nnc(-c2ccccn2)n1Cc1ccccc1	1%	-1	nt	35µM*	nt	nt
